From PubChem BioAssay (NCATS)
Results filed as inconclusive are left out. Entries that show only a call come without a potency. Unmarked numbers belong to inactive results. Calls of active or inactive are those of the source. Calls follow the shape of the dose curve; as a rule, active = well fitted inhibition curve with a large enough effect; inconclusive = small, poorly fitted or top-dose-only effect; inactive = no such curve, though single readings can be large or run the other way.

Experiments:
[1] = test system: Zika virus NS2B-NS3 protease (unlinked complex); experiment: Primary screen GU Rhodamine qHTS for Zika virus inhibitors: Unlinked NS2B-NS3 protease assay (AID 1347159); details: Recombinant ZIKV NS2B-NS3 protease, Rhodamine110 substrate fluorescence; series mostly up to 107 µM; also: nearly all actives have a fitted effect of over 60% in size
In short: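 In dose–response format, inhibition of unlinked protease (25 nM) was measured with 1.5 microM bis-peptide Rhodamine110 substrate. Aprotinin served as the intraplate control.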

[2] = test system: Zika virus NS2B-NS3 protease (linked construct); experiment: Primary screen NINDS Rhodamine qHTS for Zika virus inhibitors (AID 1347160); details: purified NS2B-NS3 protease, Rhodamine110 substrate fluorescence; series mostly up to 57.1 µM; also: nearly all actives have a fitted effect of over 55% in size
In short: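 Each compound, titrated, sat 15 min with 25 nM linked protease before 1.5 microM Rhodamine110 substrate went in. Fluorescence gain over the next 15 min, in pH 8.0 Tris with Tween 20, gave Hill-fitted curves.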

Structure (SMILES) | Potency [1] | Potency [2] | activity change, negative = inhibition [1] | activity change, negative = inhibition [2]
COc1c(C)cnc(Cn2cc(C#CCC(C)(C)O)c3c(Cl)nc(N)nc32)c1C | inactive | inactive |  | 
CCCN1CCC=C(c2cc(-c3ccc(C)cc3)no2)C1 | inactive | inactive |  | 
CC(C)(N)c1ncc(-c2ccc(OC(F)(F)F)cc2)[nH]1 | inactive | inactive |  | 
Clc1ccc(Cn2c(Cc3ccccc3)nc3ccccc32)cc1 | inactive | inactive |  | 
COc1ccc(C2(N(C)C(=O)c3ccc(NC(=O)c4ccco4)cc3)CCOCC2)cc1 | inactive | inactive |  | 
Cn1cc(-c2ccc3c(c2)CCN3C(=O)Cc2cccc(C(F)(F)F)c2)c2c(N)ncnc21 | inactive | inactive |  | 
O=c1nc(-c2ccccn2)sc2ccccc12 | inactive | inactive |  | 
OC[C@H]1O[C@@H](OC/C=C/c2ccc(O)cc2)[C@H](O)[C@@H](O)[C@@H]1O | inactive | inactive |  | 
COC(=O)CC(O)CC(O)/C=C/c1c(C)ccc2c1C(OC(C)=O)CC(C)C2 (centres undefined) | inactive | inactive |  | 
Cc1ccc(O)cc1Nc1ccnc(Nc2cccc(C(N)=O)c2)n1 | inactive | inactive |  | 
C=C(C(=O)OC)[C@@H]1CC=C2C=CC(=O)[C@H](C)[C@@]2(C)C1 | inactive | inactive |  | 
CCCC(Nc1nc(-c2ccc(NC(=O)NCC)c(OC)c2)ncc1C)c1cccnc1 (centres undefined) | inactive | inactive |  | 
Cc1nc(NC(=O)N2CCC[C@H]2C(N)=O)sc1-c1ccnc(C(C)(C)C(F)(F)F)c1 | inactive | inactive |  | 
CC1CCCC[C@H]2C(=O)C=C[C@H](O)[C@@H]2CC(=O)O1 (some centres undefined) | inactive | inactive |  | 
Cc1cc(F)c(C(=O)Nc2cccc(-c3nncn3C(C)C)n2)cc1-n1cnc(C2CC2)c1 | inactive | inactive |  | 
N#Cc1cc(C2=Nc3ccc(Br)cc3NC(=O)C2)ccn1 | inactive | inactive |  | 

Structure (SMILES) | Potency [1] | Potency [2] | activity change, negative = inhibition [1] | activity change, negative = inhibition [2]
O=C(NC1CCC1)c1ccc(C#Cc2cccc(F)c2)nc1 | inactive | inactive |  | 
C=CC(=O)N1CCC(Oc2cc3c(Nc4ccc(Cl)c(Cl)c4F)ncnc3cc2OC)CC1 | inactive | inactive |  | 
CC1OC(=O)C[C@@H]2C(C(=O)O)=CO[C@@H](O[C@H]3O[C@H](CO)[C@@H](O)[C@H](O)[C@H]3O)[C@H]12 (some centres undefined) | inactive | inactive |  | 
Cc1cc2c(F)c(Oc3ncnn4cc(OCC(C)OC(=O)C(C)N)c(C)c34)ccc2[nH]1 (centres undefined) | inactive | inactive |  | 
Cc1c(C(=O)Nc2ccc(N3CCC(N4CCOCC4)CC3)c(C#N)c2)cnn1-c1ccc(Cl)cc1 | inactive | inactive |  | 
CN(C)Cc1ccc(-c2cnn3c(-c4cccc(NC(=O)c5cccc(C(F)(F)F)c5)c4)ccnc23)cc1 | inactive | inactive |  | 
CN1CCN(c2ccc(Nc3cc(-c4cccc(-n5ccc6cc(C7CC7)cc(F)c6c5=O)c4CO)cn(C)c3=O)nc2)CC1 | inactive | inactive |  | 
CN(C)CCn1cc(-c2ccc(F)cc2)c(-n2cccc2)n1 | inactive | inactive |  | 
CN(C)c1ccnc2sc3c(=O)n(N4CCCCCC4)cnc3c12 | inactive | inactive |  | 
O=C(Nc1ccccc1Cl)c1cnc2ccc(C3CCNCC3)cn12 | inactive | inactive |  | 
CC(=O)O[C@H]1[C@@]2(O)C[C@H](C)[C@H](OC(=O)c3ccccc3)[C@@H]2[C@@H](OC(=O)CO)[C@]2(OC(C)=O)C[C@H]3C(=O)C(C)(C)C[C@@H]3[C@@]1(C)[C@H]2OC(C)=O | inactive | inactive |  | 
CN(C)S(=O)(=O)c1ccc(NC(=S)N2CCC(C(O)(c3ccccc3)c3ccccc3)CC2)cc1 | inactive | inactive |  | 
Cc1cc(C(=O)Nc2cc(Nc3ccc4c(/C=C/c5ccccn5)n[nH]c4c3)ccc2F)n(C)n1 | inactive | inactive |  | 
Cc1cc(C(=O)Nc2cc(Oc3ccc4nc(NC(=O)C5CC5)cn4n3)ccc2C)n(C)n1 | inactive | inactive |  | 
COc1ccc([C@H](Cc2ccncc2)c2ccccc2)cc1OC1CCCC1 | inactive | inactive |  | 
C[C@@H]1O[C@@H](O[C@H]2[C@H](OC(=O)[C@]34CCC(C)(C)C[C@H]3C3=CCC5[C@@]6(C)C[C@H](O)[C@H](O[C@@H]7O[C@H](C(=O)O)[C@@H](O)[C@H](O)[C@H]7O)[C@@](C)(CO)C6[C@H](O)C[C@@]5(C)[C@]3(C)C[C@H]4O)O[C@@H](CO)[C@@H]2O)[C@H](O)[C@H](O)[C@H]1O[C@@H]1OC[C@@H](O)[C@H](O[C@H]2OC[C@](O)(CO)[C@H]2O)[C@H]1O (some centres undefined) |  |  | 13.4% [at 19.1 µM] | -5.61% [at 10.7 µM]
